According to ChEMBL document CHEMBL3988442, “University of Dundee, Small-Polar-MMV Screening Library” (2021):
In all, about 48,000 compounds went through this assay and about 13,000 (27%) showed an effect of 50% or more. The list shows a part of the results.

system: Wolbachia pipientis; assay: Anti-Wolbachia Cell-Based Screen; format: functional; set-up: scale not given: in the data most compounds retested in dose-response had high values; conditions: 5 µM

SMILES	Percent Effect
Cc1nc(NCc2cccnc2)c2c(n1)c(C)nn2C	-9.557%
CCc1nsc(N2CCCN(C(=O)c3ccc(CC)o3)CC2)n1	0.3515%
Cc1nc(N)nc(N2CCOc3ccc(CO)cc3C2)c1C	-10.79%
Cc1ccc2c(c1)OC(C)(C)CC2NC(=O)C1CCN(C)CC1 (stereo not given)	-0.1155%
O=C(N[C@@H]1C[C@H]2CC[C@@H]1C2)C1(Oc2ccc(Cl)cc2)CCNCC1	5.083%
CC(C)CN1C(=O)CO[C@@H]2CN(C(=O)N(C)C)C[C@H]21	9.504%
CCS(=O)(=O)c1ccccc1C(=O)NCC1Cc2ccccc2O1 (stereo not given)	-9.446%
Cc1noc(OCc2csc(C)n2)n1	2.505%
Cc1nc(C)n(CC2CCCCN2CCCS(=O)(=O)N(C)C)n1 (stereo not given)	-10.86%
COc1ccc(OC)c(-c2nc(CN(C)Cc3nncn3C)c(C)o2)c1	0.1711%
O=C(C1CCOCC1)N1CC[C@@](O)(c2ccccc2)[C@H]2CCCC[C@@H]21	1.669%
CCN(CC)CCNC(=O)CCc1c(C)nn(-c2cccc(Cl)c2)c1C	114.7%
CC(C(=O)N1CCN(CCOc2ccccc2)CC1)n1cc(Cl)cn1 (stereo not given)	9.787%
CS(=O)(=O)NC1CCc2[nH]c(=O)ccc2C1 (stereo not given)	99.95%
Cc1ccc(CN2C[C@H](O)C[C@H]2c2nc(-c3ccc(F)cc3)no2)cc1	-12.23%
CCN(CC)S(=O)(=O)CCNc1nnc(C(C)C)s1	4.911%
Cc1cnn(CC(C)NCc2cc(=O)n3ccccc3n2)c1 (stereo not given)	4.155%
O=S(=O)(NC1=NCN(CCc2cccs2)CN1)c1ccccc1	2.891%
COc1ncnc2c1CCN(C(=O)NCc1cccnc1)CC2.O=C(O)C(F)(F)F	5.156%
O=C(NCCCn1nc2ccccn2c1=O)NC1CCC(O)CC1 (stereo not given)	-5.846%
O=C(CCC(=O)Nc1ccccc1)NCC(=O)c1ccc(F)cc1F	-8.283%
COc1cccc(OCCCc2cc(C#N)ccn2)c1	-11.05%
Cc1c(F)cc(C(=O)O)cc1S(=O)(=O)Nc1cccc(C(F)F)c1	-21.42%
CC(=O)N1CC2(CCN(C(=O)CO)CC2)c2cc(C)ccc21	-15.84%
COc1cccc(-n2c(C)cc(C(=O)NS(C)(=O)=O)c2C)c1	-4.667%

SMILES	Percent Effect
COCCN1CC2(CCCN(C(=O)CCCc3cccs3)C2)CCC1=O (stereo not given)	-3.205%
NC(=O)c1noc(Cn2ncc3ccccc3c2=O)n1	-15.29%
COC(=O)Nc1ccc(CNc2cncc(-n3cccn3)n2)cc1	97.69%
COc1ccc(C(=O)NCC(C)(O)CCc2ccccc2)cc1 (stereo not given)	-2.442%
COC(=O)N1CCC(NC(=O)c2cc(S(N)(=O)=O)ccc2C)CC1	98.52%
CC(C)CCN1CC2(CCCN(C(=O)NCc3cccs3)C2)CCC1=O (stereo not given)	1.307%
O=C(NCC1(c2ccc(F)cc2)CCC1)N1CCC2(C1)OCCO2	-19.46%
O=C(CCN1CCCN(c2nccs2)CC1)NCC1CCCCC1	-7.888%
CCOC(=O)C1CCN(C(=O)Cc2c(C)nc(C)[nH]c2=O)CC1	4.435%
COc1cc2c(cc1OC)CN(C(=O)NCC1CCCO1)CC2 (stereo not given)	106.4%
CC(C)Cc1cc(CNC(=O)c2ccccc2C2CCNC2)no1 (stereo not given)	0.6659%
CSc1ccc(NC(=O)NCC(O)C(C)C)cc1F (stereo not given)	-14.41%
CCN1CCC2(CC1)CC(CC(=O)N(C)C)c1ccc(F)cc12 (stereo not given)	112.9%
CN(C)c1ccc(C(=O)N2Cc3cnc(C(C)(C)C)nc3C2)cc1	19.06%
COC(=O)C(C)NC(=O)CSCc1nc(O)c2cc(C(C)C)sc2n1 (stereo not given)	3.354%
OCCN1CCN(CC2(O)CCCCC2)CC1	-8.643%
CN1[C@H](CO)C[C@H](CNCc2ccc(CO)o2)[C@@H]1c1ccccc1F	-6.438%
CNc1cc(CCNS(=O)(=O)c2ccccc2)nc(-c2ccccn2)n1	105%
CCOc1ccc(CN(CCOC)C(=O)c2ccncc2Cl)cc1	0.1724%
NC(=O)C1CCN(CCc2ccc(NCc3cscn3)cc2)CC1	0.9786%
COCCNC(=O)Nc1ccc(-n2cncn2)c(F)c1	-15.63%
O=C(NCC1CCC2(CC1)OCCO2)c1ccncc1F	-3.003%
Cc1cc(NC(=O)N2CCC[C@@H]2CO)nn1-c1ccccc1Cl	-2.328%
CN1CCC(NC(=O)NCCNc2ccccn2)CC1	10.59%
CC(C)c1noc(CS(=O)(=O)Cc2nc(C(C)C)no2)n1	-3.73%

SMILES	Percent Effect
Cc1nc(C)n(CC2CCCN2CC(=O)Nc2nncs2)n1 (stereo not given)	-3.74%
O=C(Nc1ccc2c(c1)OC1(CCCC1)O2)c1ccc(=O)[nH]n1	-12.04%
COc1ccc2nc(CNC(=O)C3CC4(CCNCC4)CN3C)[nH]c2c1 (stereo not given)	101.4%
O=C(O)C(F)(F)F.O=C1COC2(CCN(Cc3cccs3)CC2)CN1c1cncnc1	100.5%
COCC1CN(CCc2ccc(OC)c(OC)c2)Cc2c1cnn2C (stereo not given)	98.17%
CCOC(=O)[C@@H]1[C@@H](O)C(=O)N(C)C12CCN(C(=O)c1ccco1)CC2	104.5%
COCC1CN(c2ccc(Cl)cc2C#N)CCO1 (stereo not given)	-47.15%
COc1ccc(F)cc1C(C)NC(=O)Nc1nncs1 (stereo not given)	5.791%
O=C(CCc1ccccc1)N1CCn2cc(Cn3cncn3)nc2C1	-11.69%
CCCC(=O)N1CCC(O)(Cn2c(CC)nc3ccccc3c2=O)CC1.Cl	-3.591%
CC(C)N1CCC(N2CCN(C3CCC3)CC2CCO)CC1 (stereo not given)	3.855%
Cc1ocnc1C(=O)N(C)[C@@H]1CC[C@@H](Oc2ccccc2)[C@@H]1O	100.2%
CCc1nn(C)c(Cl)c1CN1CCC(Cc2nncn2C)CC1	1.908%
O[C@@H]1C[C@@H](c2nc(-c3ccccc3)no2)N(Cc2cccnc2)C1	4.417%
O=C(CC1CC1)N1CCC2(CCCN(c3ncccn3)C2)CC1	-10.65%
Cn1cnnc1C1CCCN(C(=O)c2cc(Cl)c(Cl)n2C)C1 (stereo not given)	115.1%
O=C(O)C(F)(F)F.O=C(c1cnccn1)N1CC2(CCN(Cc3ccsc3)C2)C1	96.61%
NC(=O)C1CCCN(S(=O)(=O)c2cnn(-c3ccccc3)c2)C1 (stereo not given)	5.842%
CC1=C[C@@H](CN2CCCC2)[C@H](C(C)C)C[C@H]1Cc1nnc(C)o1	-4.134%
CCc1nnc(Nc2cc(C)nc(C3CCN(c4ccncn4)C3)n2)s1 (stereo not given)	171.2%
O=C(c1ncn2c1CNS(=O)(=O)c1ccccc1-2)N1CCCCC1	-12.5%
CN1C[C@H](O)[C@]2(CCN(C(=O)NCc3ccccc3)C2)S1(=O)=O	101.7%
CCn1cc(CN2C[C@H]3CC[C@@H]2CN(C(=O)C2CCC2)C3)cn1	1.465%
CCOCC1CN(CCOCc2ccccc2)Cc2c1cnn2C (stereo not given)	-3.92%
COCC(NC(=O)c1ccc(O)nc1)c1ccc(C)o1 (stereo not given)	3.678%

SMILES	Percent Effect
Cc1nccn1CCC1CCCCN1Cc1ccc2c(c1)OCCO2 (stereo not given)	18.54%
CCc1noc(C(C)N2CCC(N3CCCC3)CC2)n1 (stereo not given)	-6.719%
CC(=O)N(Cc1noc(C)n1)C1CCN(Cc2c(C)noc2C)C1 (stereo not given)	106.6%
Cn1cc(C(O)CNC(=O)c2sccc2OC(F)F)cn1 (stereo not given)	-0.7442%
CC(C)N1CCCC(C(=O)NCCCc2cnn(C)c2)C1 (stereo not given)	-2.763%
COc1cccc2c1N(C(=O)c1ccc(C)nc1)CCC2	2.178%
O=C(CC1CCC2(CC1)CCN(Cc1cccnc1)CC2)N1CC=CC1.O=C(O)C(F)(F)F.O=C(O)C(F)(F)F	82.49%
CN(C)c1ccccc1C(=O)N1CCCC(c2cccc(C(=O)O)c2)C1 (stereo not given)	94.85%
CC(C#N)CNC(=O)Nc1ccc(Br)cc1 (stereo not given)	-11.38%
COCCC(=O)N1CCC2(CCCN(Cc3cc(OC)ccc3F)C2)C1 (stereo not given)	-0.03102%
Cc1ccc(CNc2n[nH]c(C)n2)cc1	101.1%
CCCn1nc(C(=O)NCc2nnc3n2CCC3)ccc1=O	10.17%
CCC[C@@H]1CN(C(=O)c2ccccc2-c2ccccc2)C[C@H]1N(C)C	-11.45%
CN1CCOC(C(=O)N2CCC3(CCCCC3)C2)C1 (stereo not given)	13.97%
CC(C)c1cc(=O)[nH]c(C(C)(C)N)n1.Cl	-9.286%
COCCC(=O)N1CCc2nc(N3CCOCC3)nc(NC(C)C)c2C1	-19.12%
CSc1cccc(CN2CCC(CCC(=O)NCCN(C)C)CC2)c1	-5.054%
CC(C)c1cc2c(s1)NC(c1ccccc1)NC2=O (stereo not given)	97.8%
Cc1ccc(NC2CCN(C(=O)COCC3CC3)CC2)nn1	115.7%
Cc1cc(-c2ccccc2C(=O)O)nc(C2CCCN2S(C)(=O)=O)n1 (stereo not given)	105.2%
O=C(c1ccoc1)N1CCC2(C1)CN(c1ncccn1)C2	-1.221%
CCOCC1CN(S(=O)(=O)Cc2ccccc2)Cc2nccn2C1 (stereo not given)	112.8%
COc1ccc(C(=O)NCCCNc2ncccn2)cc1F	-6.702%
COC(=O)CNC(=O)N1CCN(c2nc3ccccc3n2C)CC1	124.8%
CNC(=O)C1Cc2ccccc2CN1CCC#N (stereo not given)	-3.828%
